# Sampled rows, rich in hits. Any-hit rate of the full collection: about 14%.
# USP8 block: inhibitors of human USP8 deubiquitinase | P40818 | purified USP8, Ub-rhodamine cleavage fluorescence, 30 min | inhibition, % at 20 µM | 4.2% of 47,000 active | AID 1645853
# USP17 inh: human USP17-like deubiquitinase inhibition. A8MUK1. purified USP17, Ub-rhodamine cleavage fluorescence, 3 h. inhibition, % at 50 µM. 6.5% of 47,000 active
# USP30 inh: human USP30 deubiquitinase inhibition. Q70CQ3. purified USP30, Ub-rhodamine cleavage fluorescence. inhibition, % at 25 µM. 5.3% of 47,000 active
# USP28 block: human USP28 deubiquitinase inhibition; Q96RU2; purified USP28, Ub-rhodamine cleavage fluorescence, 30 min; inhibition, % at 25 µM; 3% of 47,000 active; AID 1645857
# USP10 block: blocks human USP10 ubiquitin-rhodamine cleavage; Q14694; purified USP10, Ub-rhodamine fluorescence, 60 min; inhibition, % at 20 µM; 1.1% of 47,000 active; AID 1645856
# * = called active by the depositor; i = inactive; . = no result shown. No stated cut-off is given here; in the data, active means inhibition above about 30%; inactive means the rest.
SMILES,USP8 block,USP17 inh,USP30 inh,USP28 block,USP10 block
Cc1sc2ncnc(OCC(=O)c3ccc(NC(=O)CC(C)C)cc3)c2c1C,30*,-16,-79,-17,4
Cc1ccc(C(C(=O)NC2CCCCC2)N(C(=O)CCCC(=O)Nc2ccccn2)c2ccc3c(c2)OCCO3)cc1 (centres undefined),8,48*,38*,22,20
CCOC(=O)c1noc2ncnc(Nc3ccc4c(c3)OCO4)c12,69*,28,-18,5,0
COc1ccc(C2NC3=NCN(C(C)C)CN3c3nc4ccccc4n32)cc1 (centres undefined),23,12,33*,12,2
O=c1c(-c2nc(-c3ccncc3)no2)cccn1Cc1c(F)cccc1Cl,51*,1,-237,-70,-7
O=C(NCCCN1CCOCC1)c1ccccn1,3,1,0,1,1
COc1ccc2sc(NC(=O)c3cccnc3)nc2c1,6,7,-7,18,0
O=C(Cc1ccc(-n2c(=O)c3ccccc3n(Cc3cccc(F)c3)c2=O)cc1)NC1CCCC1,21,-1,-25,4,16
O=C(NCc1ccc(CN2CCCC2)cc1)c1cc2ccccc2[nH]c1=O,8,65*,28,23,0
O=C(NCc1ccccc1)c1ccc(-c2ccc(N3CCCC3)nn2)cc1,-2,66*,-29,-2,-3
CC1=CC=CN2C(=O)C(Cc3ccccc3F)(NC(=O)c3ccccc3)N=C12 (centres undefined),0,-3,1,-161,2
Cc1ccccc1CCN1C(=O)CCC1(C)C(=O)NCc1ccccc1 (centres undefined),1,-24,-5,-10,-3
COCC(=O)Nc1cc(F)c2nc(N3CCOCC3)ccc2c1,89*,63*,-31,-2,-6
CCC1CN2C=NC(N3CCN(C(=O)c4ccoc4)CC3)=CC2=N1 (centres undefined),0,1,12,1,2
CCc1csc(-c2cn(CC(=O)Nc3cccc(C)c3C)cn2)n1,-27,51*,58*,20,4
COc1ccccc1NC(=O)Cn1cc(C(=O)c2ccc(C)cc2)c(=O)c2cc(C)ccc21,17,15,25,6,0
NC(=O)Cn1c(-c2nc(-c3ccccc3F)no2)cccc1=O,17,6,9,-4,3
O=C(Nc1cccc2cnccc12)C1Cc2cc(Cl)ccc2O1 (centres undefined),-30,-92,i,-183,-7
CCc1ccc(NS(=O)(=O)c2cc(-c3[nH]ncc3C(=O)N3CCCCC3)oc2C)cc1,10,22,41*,1,0
CS(=O)(=O)N1CCN(c2ccc(NC(=O)COc3ccccc3)cc2)CC1,-14,-8,0,-9,6
Cn1c(SCC(=O)Nc2ccc3c(c2)OCCO3)nnc1C(F)(F)F,-11,-1,2,10,1
Cc1ccc(CC(=O)Nc2nnc(C3CC(=O)N(c4cc(C)cc(C)c4)C3)s2)cc1 (centres undefined),-4,-5,-11,-9,4
CCOC(=O)[C@@H]1[C@H](c2ccccc2)[C@@H](NC(=O)N2CCOCC2)[C@H]2CCCN21,6,-11,-14,-3,-2
Clc1cccc(-c2cn[nH]c2C2CCCN2)c1 (centres undefined),3,4,34*,15,3
NC(=O)c1ccc(NC(=O)c2cnn(Cc3ccccc3)c2)cc1,1,38*,15,8,-3
SMILES,USP8 block,USP17 inh,USP30 inh,USP28 block,USP10 block
CC(C)(C)NC(=O)C1=CC(c2ccccc2)C=CC=C1 (centres undefined),14,13,16,12,2
O=C1C2CSCN2C(=O)N1c1cccc(C(F)(F)F)c1 (centres undefined),3,-1,-33,-10,-1
O=C1CC(c2ccco2)Cc2[nH]c(=O)c(-c3nc(-c4ccc(Cl)cc4)cs3)cc21 (centres undefined),34*,6,-337,-5,-10
COc1ccccc1C(=O)NCc1nnc(SCC(=O)Nc2cccc(C)c2C)n1C,-6,18,12,1,-3
O=c1c2[nH]c3ccccc3c2ncn1Cc1cccnc1,-5,5,-1,4,2
Clc1ccccc1-c1nc2ccccc2c2nncn12,25,12,26,10,0
COc1ccc(NC(=O)[C@H](C)NC(=O)c2cc3c(OC)cccc3[nH]2)cc1Cl,98*,86*,70*,74*,51*
Cc1cccc(NC(=O)Nc2ccccc2OCc2cc(=O)n3cccc(C)c3n2)c1,36*,9,29,24,26
CC1(C)CS(=O)(=O)N(c2ccc(C(=O)NCc3ccccc3)cc2)C1=O,-8,-6,1,1,-1
Cc1ccc2[nH]cc(S(=O)(=O)c3cc(F)cc(F)c3)c(=O)c2c1,98*,12,8,6,26
